KB-V1 cytotox: KB-V1 MDR subline cytotoxicity | AID 1347076 | 3.4% of 400,000 active | KB-V1 MDR cells viability, CellTiter-Glo, 72 h | Potency, µM (top dose mostly 46.1 µM), most hits filed as cytotoxic; also: potency is read from the fitted curve at half-maximal effect; nearly all actives have a fitted effect of over 60% in size
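KB-V1, DMEM (no phenol red) + 10% FBS; cpd pin-transferred, titration series; 72 h, 37 degrees C; CellTiter-Glo, luminescence. Data normalized, curve-fit.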
IL-1B inflam inh: inflammasome signaling inhibition, IL-1 beta readout; THP-1 LPS/ATP IL-1B secretion, AlphaLISA, 16 h; active compounds read low; activity change, % at 57.5 µM; 4.7% of 360,000 active; in the data active = activity change below about -50%; inconclusive = mostly about -30% to -49%
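THP-1 cells pretreated 1 hr with compounds (up to 57.5 uM final), then stimulated with LPS (250 ng/mL final) plus ATP (1.25 mM final); secreted IL-1B measured by AlphaLISA after 16 hr, decreased signal indicating inhibition.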
HT1080 IDH1KD tx: toxicity to HT-1080 IDH1 knockdown cells (counter line) | HT-1080 IDH1 knockdown viability, ATP luminescence, 48 h | Potency, µM (doses to about 46.1 µM), for inactives: top-dose activity, negative = toxicity, usual class: cytotoxic | 2% of 360,000 active;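 also: potency is read from the fitted curve at half-maximal effect; 0% = DMSO wells and -100% = cell-free medium wells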
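IDH1KD HT-1080 cells, 750/well, RPMI + 5% FBS; compound pinned after 2 h settling; 48 h, 37 °C; CellTiter-Glo luminescence; % activity normalised to DMSO and no-cell wells; curves fitted, classed by r2 and efficacy.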
KB-3-1 tox: KB-3-1 parental cell cytotoxicity; KB-3-1 viability, CellTiter-Glo ATP luminescence, 72 h; Potency, µM (top dose mostly 46.1 µM), actives largely listed as cytotoxic; 1.4% of 400,000 active; also: potency is read from the fitted curve at half-maximal effect; nearly all actives have a fitted effect of over 60% in size
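Multi-concentration cytotoxicity screen in KB-3-1 cells grown in DMEM lacking phenol red with 10% FBS. After 72 h at 37 °C with compound, ATP-dependent luminescence was recorded.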
HT1080-NT tox: kills 2HG-producing HT-1080-NT fibrosarcoma cells; AID 686970; 1.6% of 360,000 active; Potency, µM (titrated, usually from 46.1 µM), for inactives: at the highest dose activity, negative = less viability, usual class: cytotoxic; HT-1080-NT fibrosarcoma viability, CellTiter-Glo ATP luminescence, 48 h;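 also: NT is the 2HG producing partner of a matched IDH1 knockdown line; potency is read from the fitted curve at half-maximal effect; 0% = DMSO-treated cells and -100% = media-only wells without cells; nearly all actives have a fitted effect of over 55% in size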
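Viability by CellTiter-Glo luminescence after 48 h compound exposure at 37C of HT-1080-NT cells (750/well, RPMI, 5% FBS). % activity scaled between DMSO wells and medium-only wells, then curve-fitted and categorized by curve class.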
* marks the source's active call; other numbers are inactive results; i = inactive; u = inconclusive; x = not tested or not shown; [ ] = dose if it differs, or a comment. Only some compounds are listed: those with a hit (about 8.8% of all), similar ones and a draw of the others. Unless noted, calls follow the shape of the dose curve; as a rule, active = well fitted curve in the direction sought with a large enough effect; inconclusive = small, poorly fitted or top-dose-only effect, or another doubt; inactive = no such curve, though single readings can be large; an effect the other way counts as inactive or inconclusive. Unless noted, % is scaled to controls: 0 for no effect and ±100 for the full control effect.

SMILES	KB-V1 cytotox	IL-1B inflam inh	HT1080 IDH1KD tx	KB-3-1 tox	HT1080-NT tox
O=C(COc1ccc(Br)cc1CNCCc1ccccc1)NCc1ccccc1	i	u	u	i	21µM*
O=C(N/N=C/c1ccc2c(c1)OCO2)c1ccc(NS(=O)(=O)c2cccs2)cc1	i	-60*	u	i	-21%
c1ccc(Nc2ncnc3c2oc2ccccc23)cc1	i	-1	2%	i	0%
CCCCN=C1NN=C(c2ccc3c(c2)OCCO3)CS1	i	-63*	-14%	i	-19%
Cc1ccc(-n2ncc(C(=O)Nc3cc(Cl)cc(Cl)c3)c2C2CCNCC2)cc1C	i	-19	21µM*	i	u
CCOc1ccc(CCNC(=O)CSc2n[nH]c(N)n2)cc1OCC	x	-6	-4%	x	-2%
O=C(c1cc([N+](=O)[O-])ccc1N1CCCCC1)N1CCc2ccccc21	5.8µM*	-4	2.3µM*	5.8µM*	u
COCCCNC(=O)Cn1cnc2sc(C)c(S(=O)(=O)N3CCC(C)CC3)c2c1=O	i	x	x	i	x
COc1ccc(S(=O)(=O)Nc2ccc3c(c2)C(=O)N([C@H](C)CO)C[C@H](C)[C@@H](CN(C)C(=O)Nc2ccc(F)cc2)OCCCC[C@H](C)O3)cc1	i	-3	-11%	i	-17%
Cc1nn(C)cc1/C=N/NC(=S)Nc1ccc(Cl)cc1Cl	i	27	-12%	i	-9%
COc1cc2c(cc1C(F)(F)F)N(C(=O)Nc1cc(F)cc(-c3cccnc3)c1)CC2	x	x	u	x	11µM*
CCC(=O)NCc1cc(-c2nn(C)c(=O)c3ccccc23)ccc1C	u	13	8%	i	15%
CC1(C(=O)Nc2ccc3c(c2)OCCO3)CN(S(C)(=O)=O)CC(=O)N1CCc1ccc(O)cc1 (configuration not stated)	i	23	0%	i	32%
COc1ccc(C(=O)c2sc3nc(C)cc(-c4cccs4)c3c2N)cc1	i	u	-21%	i	-12%
CCCN(CCC)c1nc(-c2ccccc2F)nc2ccccc12	i	x	x	i	x
CCOc1ccc2nc(SCC(=O)NC3CCCCC3)[nH]c2c1	16µM*	-16	-17%	i	-4%
Cc1cccc2cc(C#N)c(NCCCn3ccnc3)nc12	15µM*	-26	-1%	i	1%
Cc1cc(C)n(-c2ccc(C(=O)N3CCC(CO)(Cc4ccccc4)CC3)cc2)n1	i	0	-11%	i	u
CCOc1ccccc1NC(=O)CN1C(=O)CC(c2ccco2)Sc2ccccc21 (configuration not stated)	13µM*	x	x	u	x
COc1ccc(OC)c(S(=O)(=O)N/N=C\c2cn(CC(N)=O)c3ccccc23)c1	i	i	u	u	-22%
CCOc1ccc(-c2nc(CN(Cc3ccccc3)C[C@@H]3CCC(=O)N3)c(C)o2)cc1	i	-81*	u	i	u
CCOc1ccc(NS(=O)(=O)c2cccc(C(=O)N3CCN(C/C=C/c4ccccc4)CC3)c2)cc1	6.5µM*	u	0%	18µM*	6%
CCN(C(=O)COC(=O)/C=C/c1cnc2ccccc2n1)c1ccccc1	i	-13	0%	i	9%
Oc1cc(OCc2ccccc2)ccc1-c1[nH]ncc1-c1ccccc1	i	-101*	23µM*	i	16µM*
COc1ccc(NC(=O)c2cc3ccccc3cc2OC)cc1	i	-15	16µM*	u	16µM*
SMILES	KB-V1 cytotox	IL-1B inflam inh	HT1080 IDH1KD tx	KB-3-1 tox	HT1080-NT tox
CCCCN1C(=O)c2ccc(C(=O)Nc3cccc(C)c3C)cc2C1=O	i	9	-1%	i	2%
COc1ccccc1CCNC(=O)c1c(N)[nH]c(C(=O)c2ccccc2)c1-c1ccc(Br)cc1	15µM*	6	5%	u	23%
c1ccc(-c2cc3c(N4CCCC4)ncnc3s2)cc1	u	-3	9%	i	23%
CC(=O)c1cccc(-c2csc3ncnc(Sc4nnnn4C)c23)c1	i	x	x	i	x
Cc1ccc(NS(=O)(=O)c2cc3c(cc2Cl)CCC(=O)N3)cc1Cl	i	x	x	i	x
O=C1C(F)=CC(COC(c2ccccc2)(c2ccccc2)c2ccccc2)OC1n1cc(F)c(=O)[nH]c1=O (configuration not stated)	u	-101*	21µM*	u	u
COc1ccc(CCNCc2c(C(=O)O)c(C)n(Cc3c(F)cccc3Cl)c2C)cc1OC	u	x	x	i	x
O=C(Nc1ccc2[nH]c(=O)[nH]c2c1)c1ccc([N+](=O)[O-])o1	u	u	u	u	-4%[9.24 µM]
COc1ccc(NC(=O)c2cccc(N3CCCS3(=O)=O)c2)c(OC)c1	i	x	x	i	x
Cc1cccc(NS(=O)(=O)c2ccc3c(c2)C(C)(C)C(=O)N3C)c1	i	x	x	i	x
O=C(Cn1cc(S(=O)(=O)N2CCN(c3ccccc3F)CC2)c2ccccc2c1=O)NCCCN1CCCCCC1	i	-61*	u	i	u
Cc1ccc2nc(NC(=O)c3ccccn3)sc2c1	u	-102*	2.3µM*	u	15µM*
COc1ccc(-c2n[nH]c3c2cnc2ccc(F)cc23)cc1	i	x	x	i	x
CC1(c2ccccc2)NC(=O)N(CC(=O)Nc2cccc(/C=C/c3ccccn3)c2)C1=O (configuration not stated)	i	-53*	u	i	u
CC(=O)c1cccc(CN2CCC(C(=O)Nc3ccc(-c4cccc(C)c4)cc3)CC2)c1	i	-62*	21µM*	u	u
c1ccc(-c2nc(NC3CCCC3)c3ccccc3n2)cc1	u	-63*	-13%	u	-28%
COc1ccc(NS(=O)(=O)c2ccc(-n3cccn3)cc2)cc1OC	i	x	x	u	x
O=C(Nc1cc(F)ccc1F)C1CCCN(c2ncnc3c2nc2n3CCCCC2)C1 (configuration not stated)	u	16	2%	u	-1%
CCc1c(C)sc(NC(=O)C2CC2c2ccccc2)c1C(N)=O (configuration not stated)	6.5µM*	0	-28%	i	-22%
NS(=O)(=O)c1ccc(SCc2ccccc2)nc1	i	u	-3%	i	0%
CCOc1ccccc1C(=O)N1CCN(c2cccc(Cl)c2)CC1	i	45	0.11µM*	i	0.25µM*
CCOc1ccc(S(=O)(=O)N(CC)CC)cc1NC(=O)c1ccc(N2CCCC2=O)cc1	i	-24	1%	i	4%
Cn1c(N2CCCC2)nc2c1c(=O)n(Cc1ccc(Cl)cc1)c(=O)n2C	u	-17	-8%	i	-12%
